Most compounds without a hit are left out; they make up all but 19% or so of the library.
IL1B secr inh: inflammasome signaling inhibition, IL-1 beta readout; THP-1 LPS/ATP IL-1B secretion, AlphaLISA, 16 h; stronger effect = lower value; activity change, % at 57.5 µM; hit rate 4.7% among 360,000; in the data active = activity change below about -50%; inconclusive = mostly about -30% to -49%
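Secreted IL-1B measured by AlphaLISA bead assay after 16 h compound exposure of THP-1 cells; compounds (final up to 57.5 uM) added 1 h before LPS (250 ng/mL) and ATP (1.25 mM) stimulation; lower signal means less secretion.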
HT1080 IDH1KD tx: kills HT-1080 cells with IDH1 knockdown | HT-1080 IDH1 knockdown viability, ATP luminescence, 48 h | Potency, µM (top dose mostly 46.1 µM), hits mostly cytotoxic | hit rate 2% among 360,000 | AID 686971
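CellTiter-Glo luminescence after 48 h compound exposure at 37 degrees C of IDH1-knockdown HT-1080 cells in 5% FBS RPMI. %Activity scaled between DMSO wells and cell-free media wells, with curves fitted and assigned curve classes.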
DT40 TDP1 no CPT: qHTS for Inhibitors of human tyrosyl-DNA phosphodiesterase 1 (TDP1): qHTS in cells in absence of CPT. DT40 Tdp1-/- hTDP1 cells, no CPT, ATP luminescence, 48 h. Potency, µM (titrated, usually from 46.2 µM), actives largely listed as inhibitors. hit rate 15% among 420,000; note: nearly all actives have a fitted effect of over 55% in size
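Chicken DT40 Tdp1-/- cells stably complemented with human TDP1 were seeded at 400 cells/well with DMSO in place of 20 nM camptothecin. After compound pinning, cells grew at least 48 hr at 37 °C; viability read by CellTiter-Glo luminescence.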
HT1080NT lethal: kills 2HG-producing HT-1080-NT fibrosarcoma cells. HT-1080-NT fibrosarcoma viability, CellTiter-Glo ATP luminescence, 48 h. Potency, µM (top dose mostly 46.1 µM), hits mostly cytotoxic. hit rate 1.6% among 360,000;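 note: NT is the 2HG producing partner of a matched IDH1 knockdown line; nearly all actives have a fitted effect of over 55% in size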
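Compounds were tested in concentration-response format on HT-1080-NT cells for 48 hours at 37 degrees C. Cell viability came from CellTiter-Glo luminescence; curves were classified by r2, response magnitude and activity.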
DT40 TDP1 CPT: DT40-hTDP1 cell growth loss with CPT; chicken DT40 Tdp1-/-;hTDP1 cells + 20 nM CPT, ATP luminescence, 48 h; Potency, µM (highest dose often 46.2 µM), hits mostly inhibitors; hit rate 12% among 420,000; AID 686979; note: nearly all actives have a fitted effect of over 55% in size
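Cell growth measured by CellTiter-Glo luminescence after a minimum 48 h, 37 C compound exposure with 20 nM CPT in Tdp1-knockout DT40 cells stably expressing hTDP1, seeded 400/well; qHTS titration format.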
uPA generation: blocks generation of uPA at the cell surface; cell surface uPA generation assay, qHTS; Potency, µM (series often up to 38.3 µM), hits mostly inhibitors; hit rate 0.31% among 330,000; active = well fitted inhibition curve with a large enough effect; inconclusive = small, poorly fitted or top-dose-only effect; inactive = no such curve, though single readings can be large or run the other way; tested in mouse RAW 264.7 cells; note: nearly all actives have a fitted effect of over 55% in size
Large screens that a line does not name were inactive. Unless noted, calls come from the whole dose curve; as a rule, active = well fitted curve in the direction sought with a large enough effect; inconclusive = small, poorly fitted or top-dose-only effect, or another doubt; inactive = no such curve, though single readings can be large; an effect the other way counts as inactive or inconclusive.

CCOC(=O)C1=C(C)NC2=C(C(=O)CC(c3cccs3)C2)C1c1cccs1 (configuration not stated)	IL1B secr inh inconclusive, HT1080 IDH1KD tx 15µM, DT40 TDP1 no CPT inconclusive, HT1080NT lethal inconclusive, DT40 TDP1 CPT inconclusive
C=CCNc1nc(NC2CCN(C)CC2)c2cc(OC)c(OC)cc2n1	DT40 TDP1 no CPT inconclusive, DT40 TDP1 CPT 13µM (no result: IL1B secr inh, HT1080 IDH1KD tx, HT1080NT lethal, uPA generation)
CC(=O)N1c2ccc(S(=O)(=O)N3CCCC3C(=O)Nc3cccc(F)c3)cc2CC1C (configuration not stated)	DT40 TDP1 no CPT inconclusive, DT40 TDP1 CPT 16µM, uPA generation inconclusive
CCn1c(=O)cc(OCC(=O)N(C)c2cc(Cl)ccc2C)c2ccccc21	DT40 TDP1 no CPT 23µM, DT40 TDP1 CPT 21µM (no result: IL1B secr inh, HT1080 IDH1KD tx, HT1080NT lethal, uPA generation)
Cc1ccc(-c2nnc(Nc3ccc(C(=O)N(C)C)cc3)c3ccccc23)cc1S(=O)(=O)N(C)C	DT40 TDP1 no CPT 10µM, DT40 TDP1 CPT 23µM (no result: IL1B secr inh, HT1080 IDH1KD tx, HT1080NT lethal, uPA generation)
O=C(O)CSCC(=O)N1CCCN(c2ccc(C(F)(F)F)cn2)CC1	none
Cc1ccc(N=C2NC(=O)CS2)cc1C	none
O=C(COC(=O)c1cccc(Cl)c1)Nc1cc(S(=O)(=O)N2CCOCC2)ccc1N1CCOCC1	none
CCOC(=O)CC(NC(=O)c1cc2cccc(OC)c2oc1=O)c1ccc(OC)cc1 (configuration not stated)	DT40 TDP1 no CPT inconclusive
Cc1noc(NS(=O)(=O)c2ccc(NC(=O)c3ccccc3NS(=O)(=O)c3ccc(F)cc3)cc2)c1C	none
Cc1ccc(NC(=O)c2ccccc2)cc1	IL1B secr inh inconclusive
CCc1cc(=O)oc2c(C)c3c(cc12)CN(CCc1ccccc1OC)CO3	DT40 TDP1 no CPT 21µM (no result: IL1B secr inh, HT1080 IDH1KD tx, HT1080NT lethal, uPA generation)
COC(=O)C(CCSC)NC(=O)Cn1ncc2c([nH]c3ccccc32)c1=O (configuration not stated)	none (no result: IL1B secr inh, HT1080 IDH1KD tx, HT1080NT lethal, uPA generation)
CC(C)(C)OC(=O)[C@H](Cc1ccccc1)NC(=O)c1ncn2c1c(=O)[nH]c1ccc(Br)cc12	DT40 TDP1 no CPT 3.26µM, DT40 TDP1 CPT 4.61µM (no result: uPA generation)
O=C(Nc1ccc(Cl)cc1)c1ccc(OCC2CCCO2)cc1 (configuration not stated)	DT40 TDP1 no CPT inconclusive (no result: uPA generation)
CN(Cc1ccccc1)S(=O)(=O)c1ccc(Cl)c(C(=O)O)c1	none
CCCCN1C2CCCC1CC(NC(=O)c1cccc(Cl)c1)C2 (configuration not stated)	DT40 TDP1 no CPT 23µM, DT40 TDP1 CPT inconclusive
C[C@H]1CN([C@@H](C)CO)C(=O)CCCn2nncc2CO[C@H]1CN(C)S(=O)(=O)c1ccc(Oc2ccccc2)nc1	DT40 TDP1 no CPT 8.2µM, DT40 TDP1 CPT 10µM (no result: uPA generation)
CN(C)c1ccc(C(c2nnnn2C(C)(C)C)N2CCN(C(=O)c3ccco3)CC2)cc1 (configuration not stated)	none
COc1cc(C(=O)N=c2sc3ccccc3n2C)cc(OC)c1OC	DT40 TDP1 no CPT 8.2µM, DT40 TDP1 CPT 7.3µM
CCN(CC)S(=O)(=O)c1ccc(C(=O)Nc2cccc(C)c2)cc1	IL1B secr inh inconclusive, DT40 TDP1 CPT inconclusive
O=C(Nc1ccc(Br)cc1Cl)c1ccc(OCC2CCCO2)cc1 (configuration not stated)	IL1B secr inh -81, DT40 TDP1 no CPT inconclusive, DT40 TDP1 CPT inconclusive
CCn1cc([N+](=O)[O-])c(C(=O)N2N=C(c3ccc(Cl)c(Cl)c3)CC2c2ccccc2O)n1 (configuration not stated)	IL1B secr inh -85.1, HT1080 IDH1KD tx inconclusive, DT40 TDP1 no CPT inconclusive, HT1080NT lethal 23.1µM, DT40 TDP1 CPT inconclusive
Cc1ccc(-n2nnnc2Sc2nc([N+](=O)[O-])nn2C)cc1	IL1B secr inh -57, HT1080 IDH1KD tx inconclusive, DT40 TDP1 no CPT inconclusive, HT1080NT lethal inconclusive, DT40 TDP1 CPT inconclusive
CSc1nc2ncncc2[nH]1	none
Cc1ccc(C2=CC(c3ccccc3)n3ncnc3N2)cc1 (configuration not stated)	DT40 TDP1 no CPT inconclusive, DT40 TDP1 CPT inconclusive
Cc1nn2c(NCc3ccccn3)cc(C(C)(C)C)nc2c1-c1ccccc1	DT40 TDP1 no CPT inconclusive, DT40 TDP1 CPT inconclusive
O=[N+]([O-])c1ccc(COc2ccccc2CN2CCCCC2)cc1	DT40 TDP1 no CPT inconclusive, DT40 TDP1 CPT inconclusive
NC1=NC[C@@H](Cc2ccc(O)cc2)N1CCc1cccc2ccccc12	DT40 TDP1 no CPT inconclusive, DT40 TDP1 CPT 18µM
O=C(CNC(=O)c1ccc(S(=O)(=O)N2CCCC2)cc1)N/N=C/c1ccccc1Cl	DT40 TDP1 no CPT 13µM, DT40 TDP1 CPT inconclusive
COc1ccc(C(C(=O)NC2CCCC2)N(C(=O)c2snc(C(N)=O)c2N)c2cc(C)ccc2OC)cc1OC (configuration not stated)	DT40 TDP1 no CPT 18.4µM, DT40 TDP1 CPT inconclusive
CC(C)(C)OC(=O)C(C)(C)Sc1nnc(N)s1	none
Cc1cccc(C)c1NC(=O)C(c1ccc(C#N)cc1)n1c(=O)c(-c2ccco2)nc2ccccc21 (configuration not stated)	IL1B secr inh inconclusive, DT40 TDP1 no CPT inconclusive, DT40 TDP1 CPT inconclusive (no result: uPA generation)
CO[C@@]1(NC(=O)CSC[C@@H](N)C(=O)O)C(=O)N2C(C(=O)O)=C(CSc3nnnn3C)CS[C@@H]21	none (no result: IL1B secr inh, HT1080 IDH1KD tx, HT1080NT lethal, uPA generation)
COc1ccc2cc(C(=O)C3CCCN(Cc4cccc(C)n4)C3)ccc2c1 (configuration not stated)	IL1B secr inh -109, HT1080 IDH1KD tx 23µM, DT40 TDP1 no CPT 8.2µM, HT1080NT lethal inconclusive, DT40 TDP1 CPT 2.6µM
COc1ccc(N(C(=O)c2snc(C(N)=O)c2N)C(C(=O)NC2CCCC2)c2cc(OC)ccc2OC)c(OC)c1 (configuration not stated)	DT40 TDP1 no CPT 29.1µM, DT40 TDP1 CPT 23.1µM
Cc1ccc(-c2nc3c(Cl)cc(C(F)(F)F)cn3c2Cc2ccccc2)cc1	DT40 TDP1 no CPT inconclusive, DT40 TDP1 CPT inconclusive (no result: uPA generation)
Cc1ccc(Nc2nc(N)c([N+](=O)[O-])c(NCc3ccco3)n2)cc1C	IL1B secr inh -71, HT1080 IDH1KD tx inconclusive, DT40 TDP1 no CPT inconclusive, DT40 TDP1 CPT 26µM
COc1ccccc1N(CC(=O)NC1CCCC1)C(=O)CNC(=O)c1cccs1	none
CC(=O)N1CCN(S(=O)(=O)c2cccc(C(=O)N(Cc3ccccc3)c3cccc(C)c3)c2)CC1	DT40 TDP1 no CPT inconclusive, DT40 TDP1 CPT inconclusive
C/C(=N\Nc1ccc(Cl)c(Cl)c1)c1ccc(-n2ccnc2)cc1	IL1B secr inh -65, DT40 TDP1 no CPT inconclusive, DT40 TDP1 CPT inconclusive
NCC(O)(c1ccc(Cl)cc1)c1ccc(Cl)cc1	IL1B secr inh -56.1, DT40 TDP1 no CPT 10.3µM, DT40 TDP1 CPT 16.4µM

Compound activity from PubChem.
